{
  "source": "the supplement of paper PMC10338343",
  "note": "± gives the standard deviation.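 Note: 1 nM active piRISC with 0.1 nM target library at 33 °C single turnover.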",
  "data": [
    {"system": "MILI (PIWIL2) piRISC loaded with L1MC piRNA (26 nt)", "test": "pre-steady-state target cleavage rate (min^-1); guide: L1MC piRNA 5'p-UAACUAAAUACUAUGCAAGCUGUAGG; MIWI and MILI are mouse PIWI proteins and EfPiwi is from a freshwater sponge; tags in brackets are library labels; higher = faster piRNA-guided slicing of the target", "details": "auxiliary factor: 500 nM mouse GTSF1", "how_it_was_run": "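Reactions were run for 0–8 or 0–960 min at 33 °C in HEPES–potassium acetate buffer, combining 1 nM active affinity-purified piRISC with one synthetic guide, […] transcribed, DNA-blocked target RNA library and, in some cases, 500 nM GTSF1 partner protein. Sequencing of uncleaved targets followed, with normalisation to depth and to weakly complementary targets. Three trials were pooled, k3 was capped at 0.0001 min^-1, and the pre-steady-state cleavage rate was taken from a burst-and-steady-state fit.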", "values": [
      {"sequence": "UCCUGGAACACGAUGCAUAGUAUUUAGUAA", "pre-steady-state target cleavage rate": "0.0953 ± 0.013"},
      {"sequence": "UCCUGGAACAGCUUGCAAAGUUUUUAGUUA", "pre-steady-state target cleavage rate": "0.0201 ± 0.0064"},
      {"sequence": "UCCUGGAUGUCGUUGCAUAGUAUUUAGUGUA", "pre-steady-state target cleavage rate": "0.17 ± 0.027"},
      {"sequence": "UCCUGGAUGUGCAUGCAUAGUAAUUAGUUA", "pre-steady-state target cleavage rate": "0.0501 ± 0.008"},
      {"sequence": "UCCUGGAUCAGCUUGCAUUGUUUUUAGUUA", "pre-steady-state target cleavage rate": "0.0121 ± 0.0054"},
      {"sequence": "UCCUGGUACAGCAUGGAUAGUAUUUAGUUA", "pre-steady-state target cleavage rate": "0.197 ± 0.019"},
      {"sequence": "UCCUGGAACAGCUAGCAUAGUAUAUAGUUA", "pre-steady-state target cleavage rate": "0.229 ± 0.026"},
      {"sequence": "UCCUGGAUGUGCUUGGAUAGUUUUUAGUUA", "pre-steady-state target cleavage rate": "0.00761 ± 0.0046"},
      {"sequence": "UCCUGGAUGUCCUUGGAUAGUAUUUAGUUA", "pre-steady-state target cleavage rate": "0.153 ± 0.021"},
      {"sequence": "UCCUGGAUGUCGUUGCAUAGUCAUUUAGUUA", "pre-steady-state target cleavage rate": "0.00441 ± 0.0039"},
      {"sequence": "UCCUGGAUGUCCUUGCAAUGUAUUUAGUUA", "pre-steady-state target cleavage rate": "0.0105 ± 0.0042"},
      {"sequence": "UCCUGGAUGUCGUUGCUUAGUAUUUUGUUA", "pre-steady-state target cleavage rate": "0.0541 ± 0.016"},
      {"sequence": "UCCUGGAUGUCCUUGCAUAGUAUUGUAGUUA", "pre-steady-state target cleavage rate": "0.102 ± 0.023"},
      {"sequence": "UCCUGGAUGUGGUUGCAUAGAAUUUAGUUA", "pre-steady-state target cleavage rate": "0.0151 ± 0.0063"},
      {"sequence": "UCCUGGAUGUGCUUGCAUUGUUUUUAGUUA", "pre-steady-state target cleavage rate": "0.00733 ± 0.005"},
      {"sequence": "UCCUGGUACAGCUUGGUAAGUAUUUAGUUA", "pre-steady-state target cleavage rate": "0.113 ± 0.018"}
    ]}
  ]
}
